Compound activity as filed in PubChem.
NTMT1 inhibitor = blocks human N-terminal methyltransferase 1 activity. Q9BV86. NTMT1 MTase-Glo SAH luminescence, purified enzyme. Potency, µM (titrated, usually from 114 µM), without a hit: at the top dose activity change, negative = inhibition, usual class: inhibitors. 2.5% of 59,000 active. AID 1645870;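 also: potency is read from the fitted curve at half-maximal effect; plate controls were DMSO vehicle for no effect and no enzyme for full effect; nearly all actives have a fitted effect of over 65% in size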
GALK inhibitor = GALK (human) enzyme inhibition. Potency, µM (doses to about 57.5 µM), inactives show top-dose activity, negative = inhibition, usual class: inhibitors. P51570. 44,000 tested, under 10 active. recombinant GALK, Kinase-Glo ATP luminescence, 1 h;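 also: plate controls were full GALK reaction for no effect and reaction lacking GALK for full effect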
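Human GALK (5 nM) was incubated with 35 uM ATP and 100 uM galactose in 20 mM HEPES pH 8.0 with MgCl2, NaCl, DTT and BSA for 1 h at room temperature. Remaining ATP was measured by Kinase-Glo Plus luminescence.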
HTT prom inh = inhibits huntingtin promoter activity; HEK293 HTT promoter firefly luciferase reporter, 24 h; Potency, µM (doses to about 57.5 µM), without a hit: at the top dose activity change, negative = inhibition, actives largely listed as inhibitors; 0.93% of 48,000 active; also: potency is read from the fitted curve at half-maximal effect; nearly all actives have a fitted effect of over 50% in size
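HEK293 Fluc reporter, 2,500 cells/well, 24 h pre-culture; cpds up to 57.5 uM final, 24 h 37 degrees C; Dual-Glo, 10 min RT; normalized vehicle = 0%, zero RLU = -100%.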
HTT-AS act = HTT-AS promoter activation | HEK293 HTT-AS promoter firefly luciferase reporter, 24 h; response scale: percent change from vehicle, -100% = no light | Potency, µM (titrated, usually from 57.5 µM), without a hit: top-dose activity change, positive = activation, most hits filed as activators | 0.24% of 48,000 active | AID 1508624; also: potency is read from the fitted curve at half-maximal effect; nearly all actives have a fitted effect of over 55% in size
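Luminescence was read after Dual-Glo reagent and a 10 min room-temperature incubation. Values were normalized to vehicle (0% activity) and zero RLU (-100% activity). Reporter HEK293 cells had been exposed to compounds (up to 57.5 uM final) for 24 h.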
FH mod = Identification of activators of human fumarate hydratase by quantitative high-throughput screening; Potency, µM (series often up to 79.9 µM), without a hit: top-dose activity change, negative = inhibition, hits mostly inhibitors; Fumarate hydratase, mitochondrial (Homo sapiens), P07954; 0.22% of 54,000 active; AID 1347055, 2019; FH coupled MDH/diaphorase resazurin fluorescence, 15 min; also: potency is read from the fitted curve at half-maximal effect; % is scaled to controls: 0 for no effect and ±100 for the full control effect; the screen sought activators but most active calls are inhibition curves; nearly all actives have a fitted effect of over 45% in size
Target sequence (P07954 whole entry, looked up): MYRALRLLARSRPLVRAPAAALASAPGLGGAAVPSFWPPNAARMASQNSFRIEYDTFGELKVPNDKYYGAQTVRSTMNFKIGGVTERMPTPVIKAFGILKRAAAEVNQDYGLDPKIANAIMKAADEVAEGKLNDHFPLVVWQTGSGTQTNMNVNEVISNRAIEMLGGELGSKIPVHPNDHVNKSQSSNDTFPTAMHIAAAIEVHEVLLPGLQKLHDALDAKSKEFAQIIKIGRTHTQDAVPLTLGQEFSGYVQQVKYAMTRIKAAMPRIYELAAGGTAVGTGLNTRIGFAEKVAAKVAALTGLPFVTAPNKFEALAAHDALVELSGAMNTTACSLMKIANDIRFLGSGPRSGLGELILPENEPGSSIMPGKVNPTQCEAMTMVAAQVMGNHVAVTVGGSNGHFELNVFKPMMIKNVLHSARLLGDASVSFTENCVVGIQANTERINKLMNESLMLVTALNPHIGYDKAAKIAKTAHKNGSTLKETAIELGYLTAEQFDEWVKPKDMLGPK
An asterisk follows results filed as active; ? = inconclusive; . = no result given; ! = repeats disagree; [ ] = another dose, or the depositor's remark. In the library only some 2.5% were active in any assay of this set; here they are far more common. Calls follow the shape of the dose curve; as a rule, active = well fitted curve in the direction sought with a large enough effect; inconclusive = small, poorly fitted or top-dose-only effect, or another doubt; inactive = no such curve, though single readings can be large; an effect the other way counts as inactive or inconclusive.

SMILES	NTMT1 inhibitor	GALK inhibitor	HTT prom inh	HTT-AS act	FH mod
COc1ccc(NC(=O)CC2Nc3cccc4cccc(c34)NC2=O)cc1 (stereo unspecified)	79µM*	0%	-19%	-23%	-16%
COC(=O)c1c(NC(=O)CCCOc2ccc(C)cc2)sc2c1C(C(=O)OC)CC2 (stereo unspecified)	18µM*	-23%	-11%	-14%	-20%
COc1ccc(C2CC(=O)N3CN(C4CCCCC4)CSC3=C2C#N)cc1 (stereo unspecified)	13µM*	6%	7%	5%	-34%
CC(C)c1cc(-c2n[nH]c(=O)n2-c2ccc3c(ccn3C)c2)c(O)cc1O	28µM*!	.	?	-59%	1%
O=c1[nH]c(CCl)nc2sc3c(c12)CCC3	-3%	.	.	.	.
COC(=O)c1scc(-c2ccc(C)cc2)c1S(=O)(=O)Nc1cc(OC)c(OC)c(OC)c1	89µM*	1%	7%	-3%	-18%
C=C1C(=O)OC2/C=C(\C)CC/C=C(\C=O)C(OC)C(OC(=O)C(C)CC)C12 (stereo unspecified)	7%[29.8 µM]	.	.	.	0%[53.3 µM]
CC(C)C[C@@H]1NC(=O)[C@@H](C(C)C)NC(=O)[C@@H]2CCCN2C(=O)[C@@H](CC(=O)O)NC(=O)[C@@H](Cc2c[nH]c3ccccc23)NC1=O	10%	.	.	.	.
c1ccc(Cn2c(-c3ccc(OCC(C4CCNCC4)n4c(-c5ccccc5)nc5ccccc54)cc3)nc3ccccc32)cc1 (stereo unspecified)	28µM*	.	.	.	5%
COC(=O)c1cc2sccc2n1CC(=O)Nc1cc(Cl)ccc1OC	19%	2%	28µM*	-85%	-2%
Cc1csc(NC(=O)c2sc3nc4c(c(C(F)(F)F)c3c2N)CCC4)n1	27µM*!	.	?	-89%	0%
O[C@@H](COc1cccc2ncccc12)CN1CCN(C2c3ccccc3[C@@H]3[C@H](c4ccccc42)C3(F)F)CC1 (stereo partly specified)	79µM*!	.	?	-34%	-13%
CC(C)c1ccc(CNC(=O)c2ccc(N3CCCC3)c(NC(=O)NCc3ccccc3)c2)cc1	-5%	-1%	25µM*	-19%	-18%
Cc1cccc(-c2noc(-c3ccc(N4CCN(C)CC4)c([N+](=O)[O-])c3)n2)c1	-9%	2%	1.4µM*	-73%	-34%
Cc1cc(Nc2ncc(Cl)c(Nc3ccccc3S(=O)(=O)C(C)C)n2)c(OC(C)C)cc1C1CCNCC1	14µM*	.	.	.	4%
COc1cc2c3c(n(CCCN4CCOCC4)c(=O)c2cc1OC)-c1cc2c(cc1C3=O)OCO2	9%	.	.	.	.
CN(C)Cc1cccc(N=C(c2ccccc2)c2c(O)[nH]c3cc(C(N)=O)ccc23)c1	?	.	.	.	-7%
CC1(C)OB(c2ccc(O)c3ncc(N4CCNCC4)cc23)OC1(C)C	79µM*	.	.	.	.
C=C1CC[C@H]2[C@@H](/C=C(\C)C(=O)[C@@]3(OC(C)=O)C[C@H](C)[C@H](OC(C)=O)[C@@H]3[C@H]1OC(C)=O)C2(C)C	13%[29.8 µM]	.	.	.	-1%[53.3 µM]
O=C(Nc1ccc(N2CCC(N3CCCCC3)CC2)c(C(=O)O)c1)c1ccc(Br)cc1	?	2%	-11%	0%	-35%
Oc1cc(CNC(=S)/C=C/c2cc(O)c(O)c(Br)c2)cc(O)c1O	45µM*	.	.	.	?
O=C(Nc1cccc(Cl)c1)C1CCCN(c2nn3cc(-c4ccc(F)cc4)nc3s2)C1 (stereo unspecified)	20%	0%	4µM*	-64%	-14%
Cc1ccc(NC(=O)C(=O)NCc2ccco2)cc1	1%	-2%	48%	5µM*	10%
Brc1sc2c(c1-c1nc3ccccc3s1)CCNC2	-17%	.	.	.	.
Cc1cc2oc(=O)c(CC(=O)O)c(C)c2c2occ(-c3ccc(F)cc3)c12	40µM*	7%	48%	?	-15%
SMILES	NTMT1 inhibitor	GALK inhibitor	HTT prom inh	HTT-AS act	FH mod
Cc1ccc(-c2ncn(-c3ccc(Nc4nccc(-c5cccc(N6CCOCC6)c5)n4)cc3)n2)cn1	-8%	.	69%	1.2µM*	9%[53.3 µM]
Cc1cc(=O)c2c(O)c3c(O)cc(=O)c4c3c3c(cc(O)c1c23)C(C)(C)C=4O	3.5µM*!	.	-8%	-12%	-2%[53.3 µM]
COc1cc2c(=O)n(CCc3ccccc3)c(=O)n(CC(=O)Nc3ccccc3)c2cc1OC	79µM*	2%	-25%	-35%	-5%
COc1cc2c(Nc3ccc(NC(=O)c4ccccc4)cc3)ncnc2cc1OCCCN1CCOCC1	-9%	.	5%	-16%	-16%
C[C@@]1(c2ncncc2F)NC(=O)c2cc(-c3cn[nH]c3)ccc21	0%	.	.	.	.
COc1ccc(CN(C(=O)c2cc3ccccc3oc2=O)C2CCS(=O)(=O)C2)cc1 (stereo unspecified)	10%	6%	8%	?	4%
Cc1cccc(-c2noc(-c3ccc(N4CCCC4)c([N+](=O)[O-])c3)n2)c1	?	2%	?	-68%	-3%
CCN1C(=O)c2ccccc2Sc2ccc(NC(=O)c3ccc(Cl)cc3)cc21	-8%	2%	-15%[11.5 µM]	-5%	-1%
CCc1ccccc1NC(=O)Cn1c(=O)oc2ccccc21	2%	-1%	-11%	-9%	-6%
C=CC(=O)Nc1cc(Nc2nccc(-c3c[nH]c4ccccc34)n2)c(OC)cc1N(C)CCN(C)C	?	.	.	.	-3%
O=C1NC(=O)/C(=C/c2ccc(-c3ccc(F)cc3O)o2)S1	35µM*	.	.	.	?
Cc1ccc(NC(=O)c2cccc(N3CCCS3(=O)=O)c2)cc1C	-5%	-1%	52%	2.2µM*	-42%
COc1cc2nc(N3CCC(N4CCCCC4)CC3)nc(NC3CCCCCC3)c2cc1OC	?	.	.	.	-3%
Cc1cc(N2CCN(c3cccc(C)c3C)CC2)n2cnnc2n1	89µM*	0%	-7%	-17%	-12%
N[C@@H](CC(=O)Nc1ccc(Oc2cc(F)c(F)cc2Br)cc1)C(=O)O	2%[57.5 µM]	.	.	.	?
Oc1ccc(C(O)CNCCCCCCNCC(O)c2ccc(O)c(O)c2)cc1O (stereo unspecified)	35µM*	.	-6%	-12%	-1%[53.3 µM]
FC(F)(F)c1ccccc1-c1nc(NCc2ccc(-c3cccnc3)cc2)c2[nH]cnc2n1	6%[57.5 µM]	.	.	.	.
CN(C)CCn1nnnc1SCC1=C(C(=O)O)N2C(=O)[C@@H](NC(=O)Cc3csc(N)n3)[C@H]2SC1	-21%[57.5 µM]	.	3%	2%	-3%[53.3 µM]
